From PubChem BioAssay (EPA / NIEHS)
Activity calls are given as the source filed them. How the source made its calls: active means hit-call score of the fitted dose curve at least 0.9, where 1 is the maximum; inactive means score below 0.9.

read-out: Thrombomodulin, THBD (gene 7056); assay: BSK_CASM3C_Thrombomodulin: BioMAP Diversity Plus: CASM3C Assay for Thrombomodulin Biomarker Activity (AID 2283051); settings: primary human coronary artery smooth muscle cells; actives raise or lower the signal;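 further: thrombomodulin protein level measured by ELISA 24 h after dosing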

Q: Which outcome does the source give for CCCCCCCCCCC1CO1 (stereo unspecified) here?
A: inactive

Q: Which outcome does the source give for Cc1cccnc1 here?
A: inactive

Q: With CC(C)CC(=O)CC(C)CC(C)C (stereo unspecified) as the compound, how does the outcome read?
A: inactive

Q: CN(C)CCC(c1ccc(Cl)cc1)c1ccccn1 (stereo unspecified) was tested. Which outcome did it give?
A: inactive

read-out: Tissue Factor, F3 (gene 2152); assay: BSK_CASM3C_TissueFactor: BioMAP Diversity Plus: CASM3C Assay for Tissue Factor Biomarker Activity (AID 2283052); settings: primary human coronary artery smooth muscle cells; actives raise or lower the signal;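 further: cell surface tissue factor protein level read by ELISA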

Q: CCCCCCCCCCC1CO1 (stereo unspecified) was tested. Which AC50 did it give?
A: 30.2 µM (active)

Q: Cc1cccnc1 was tested. Which outcome did it give?
A: inactive

Q: How did the AC50 turn out when CC(C)CC(=O)CC(C)CC(C)C (stereo unspecified) was run?
A: 31.7 µM (active)

Q: How did the outcome turn out when CN(C)CCC(c1ccc(Cl)cc1)c1ccccn1 (stereo unspecified) was run?
A: inactive

read-out: Interferon-gamma inducible Protein 10 (IP10), CXCL10 (gene 3627); assay: BSK_hDFCGF_IP10: BioMAP Diversity Plus: hDFCGF Assay for Interferon-gamma inducible Protein 10 (IP10) Biomarker Activity (AID 2283053); settings: primary human foreskin fibroblasts; actives raise or lower the signal
Summary of the method: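 ELISA quantification of IP-10 after a 24 h chemical exposure of human dermal foreskin fibroblast primary cultures. Both increases and decreases versus DMSO fitted.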

Q: CCCCCCCCCCC1CO1 (stereo unspecified) was tested. Which AC50 did it give?
A: 34 µM (active)

Q: Which outcome does the source give for Cc1cccnc1 here?
A: inactive

Q: For CC(C)CC(=O)CC(C)CC(C)C (stereo unspecified), which outcome is on record?
A: inactive

Q: Which outcome does the source give for CN(C)CCC(c1ccc(Cl)cc1)c1ccccn1 (stereo unspecified) here?
A: inactive

read-out: Urokinase-type plasminogen activator receptor (uPAR), PLAUR (gene 5329); assay: BSK_CASM3C_uPAR: BioMAP Diversity Plus: CASM3C Assay for Urokinase-type plasminogen activator receptor (uPAR) Biomarker Activity (AID 2283054); settings: primary human coronary artery smooth muscle cells; actives raise or lower the signal;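 further: cell-surface uPAR protein level quantified by ELISA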

Q: CCCCCCCCCCC1CO1 (stereo unspecified) was tested. Which AC50 did it give?
A: 34.3 µM (active)

Q: For Cc1cccnc1, which outcome is on record?
A: inactive

Q: Which AC50 does the source give for CC(C)CC(=O)CC(C)CC(C)C (stereo unspecified) here?
A: 30.4 µM (active)

Q: CN(C)CCC(c1ccc(Cl)cc1)c1ccccn1 (stereo unspecified) was tested. Which outcome did it give?
A: inactive
